The results in this text go back to PubChem BioAssay AID1259343 (VanderVen Lab, College of Veterinary Medicine, Cornell …, 2017).

Molecules are shown by their SMILES. Among all 6,200 compounds or so, about 2,900 (47%) were called active. The set was probably picked from earlier hits. The list shows a part of the results. Unmarked numbers belong to inactive results. Rule as the data show it: active = inhibition above about 50%; inactive = the rest.

The assay can be described thus: Mycobacterium tuberculosis growth inhibition, primary screen (AID 1259343). Conditions: inhibition: at 10 µM, hits give high values; outcome: 10 uM.
Broadly, the inhibition is the change of the read-out against control, counted positive when it falls. Regarding `CCCc1nnc(NC(=O)CC(=O)Nc2ccccc2C(=O)O)s1`, the inhibition is 9.89%.

`Cc1cccc2c(=O)[nH]c(Cn3nnn(-c4cccs4)c3=O)nc12`: the inhibition was -0.78%.

Consider `O=C1c2cccc(O)c2CCN1Cc1ccc(Br)cc1`, for which the inhibition is 19.3%.

In the case of `CCc1ccc(/C=C/c2nc3ccccc3[nH]c2=O)cc1`, the inhibition is 26.4%.

On to `Cn1nc(C(=O)Nc2ccc(-c3nccs3)cc2)ccc1=O`, for which the inhibition was 85.9% (active).

With `Cn1nc(C(C)(C)C)cc1NC(=O)c1ccc(C(F)(F)F)cc1`, the inhibition is 21.5%.

For the compound `Oc1c(C(c2ccc(Br)cc2)N2CCCC2)cc(Cl)c2cccnc12` (stereo not given), the inhibition is 10.6%.

`O=C(c1ccc2c(c1)OCO2)C1CCCN(Cc2nc3ccccc3s2)C1` (stereo not given): the inhibition result was “inactive”.

As for `Brc1cc(CNc2cccnc2N2CCCC2)cs1`, the inhibition was 21.1%.

On to `COc1cc(OC)c(C2=CCN(C(=O)CC3CCCC3)CC2)c(OC)c1`, for which the inhibition was 5.97%.

On to `Cc1ccccc1C1(O)CCN(C(=O)CCC2CCCC2)C1` (stereo not given), for which the inhibition is 68% (active).

As for `O=C1N=c2ccc(Br)cc2=C1c1sc(NS(=O)(=O)Cc2ccccc2)nc1O`, the inhibition is 16.2%.

For `COc1ccc(F)c(-c2cc(C(=O)NC3CC3)ccn2)c1`, the inhibition is 82.8% (active).

Turning to `COc1cc(C(=O)N2CCOC(COc3cccc(C(F)(F)F)c3)C2)ccc1F` (stereo not given), the inhibition was 62.2% (active).

For the compound `CC1CC1C(=O)NC(C)C12CC3CC(CC(C3)C1)C2` (stereo not given), the inhibition is 55.2% (active).

`O=C(NCc1ccco1)c1cc(-c2cccs2)on1`: the inhibition is 35.1%.

Regarding `COc1cccc(-c2ccc(CNC(=O)c3n[nH]c(=O)[nH]3)cc2)c1`, the inhibition was 76.1% (active).

Consider `CC(C)c1cc(=O)[nH]c(-n2nc(-c3cccs3)cc2NC(=O)CCc2ccccc2)n1`, for which the inhibition was 19.2%.

Turning to `Cc1ccc2[nH]cc(-c3cccc(OCC(N)=O)c3)c2c1`, the inhibition is 72.6% (active).

Consider `c1ccc(CSc2nn3cc(-c4ccccc4)nc3s2)cc1`, for which the inhibition was 16.3%.

Consider `CC(C)OCCCNC(=O)Cc1cc(-c2ccc(F)cc2F)on1`, for which the inhibition is 36.4%.

On to `COc1ccc(OC)c(Nc2nc(Cl)nc(Nc3cc(OC)ccc3OC)n2)c1`, for which the inhibition is 1.76%.

With `CCCCCCNC(N)=S`, the inhibition was 72.8% (active).

On to `FC(F)(F)c1nnc2ccc(NCCC3CCCC3)nn12`, for which the inhibition is 18%.

In the case of `CCCn1cc(CNC(=O)c2ccc(Cl)cn2)cn1`, the inhibition is -32.2%.

On to `CCc1ccc(CNC(=O)c2ccc(Cl)s2)s1`, for which the inhibition was 45%.

Consider `O=C(CSc1nncs1)Nc1ccc2oc3ccccc3c2c1`, for which the inhibition was 92.2% (active).

With `O=C(Nc1nncs1)c1ccc(C2CCCCC2)cc1`, the inhibition was 82.1% (active).

As for `Cn1ccsc1=NC(=O)CCN1c2ccccc2Sc2ccccc21`, the inhibition was -5.61%.

For the compound `Brc1ccc(-c2ccc(CN3CCNCC3)s2)cc1`, the inhibition is 73.8% (active).

As to `N#CC(C#N)=C(C=Cc1ccc(OC(F)F)cc1)C1CC1`, the inhibition was -8.38%.

`COc1ccc(NC(=O)CSCc2ccccn2)cc1OC(F)F`: the inhibition is 17.9%.

As for `O=S(=O)(Nc1ccc(OC(F)F)c(Cl)c1)c1ccc(Cl)c(Cl)c1`, the inhibition is -2.94%.

In the case of `CN(CCOc1ccccc1)C(=O)c1cc(Br)c[nH]1`, the inhibition was 101% (active).

`CC(=NNC(=S)NC1CCCCC1)c1cccs1`: the inhibition was -36.2%.

With `O=S(=O)(Nc1ccc(Br)cc1)c1ccc(Br)s1`, the inhibition was 96.8% (active).

For `CCN(C(=O)c1cc(C)c(-c2ccc(F)cc2)s1)C1CCC1`, the inhibition is 24.1%.

Regarding `Cc1cc(C)nc(SCc2cc(=O)n3[nH]c(C)c(-c4ccccc4)c3n2)n1`, the inhibition was 100% (active).

Regarding `Nc1ccc2scnc2c1`, the inhibition is 94.5% (active).

With `COc1cc(C=c2sc(=CC(=O)c3ccco3)[nH]c2=O)cc(Br)c1O`, the inhibition was 91.2% (active).

In the case of `CC(C)=CCCC(C)[C@@H]1CC[C@]2(C)C3=C(CC[C@@]12C)C1(C)CC[C@H](O)C(C)(C)C1CC3` (stereo not given in full), the inhibition was 49.1%.

With `Cc1ccccc1-c1nc(CN2CCN(c3ncc4ccccc4n3)CC2)c(C)o1`, the inhibition was 20.3%.

For `Cc1ncc(-c2ccc(NC(=O)C3CC3C)cc2)o1` (stereo not given), the inhibition is 94.6% (active).

`Oc1ccc(-c2csc(Cc3ccccc3)n2)cc1O`: the inhibition is 30.3%.

In the case of `Oc1ccc(C=Nc2ccc3oc4ccccc4c3c2)c(O)c1O`, the inhibition is 95% (active).

With `C=CCOc1ccc(S(=O)(=O)c2ccc(O)cc2)cc1`, the inhibition was 24.3%.

For the compound `Cc1ccc(C(=O)N2CCCC(C(=O)c3cccc4ccccc34)C2)s1` (stereo not given), the inhibition was 11.3%.

On to `Clc1cccc(Cl)c1OCCOc1cccc2cccnc12`, for which the inhibition was 94.7% (active).

For the compound `Cc1sc(NC2CCCC2)nc1-c1ccc(F)c(F)c1`, the inhibition was 34.8%.

On to `Cc1ccccc1-c1nnn(Cc2cc(=O)n3c(C)cccc3n2)n1`, for which the inhibition is 32.9%.

In the case of `COC(=O)c1cccc(NC(=O)N2CCN(CCCOC(c3ccc(Cl)cc3)c3ccc(Cl)cc3)CC2)c1`, the inhibition is 13.4%.

Turning to `O=C(CCc1ccccc1)N1CCC(c2nc(-c3ccc(C(F)(F)F)cc3)no2)CC1`, the inhibition is 83.2% (active).

Consider `Cc1cccc(-c2ccc(NC(=O)C3CCN(C(=O)c4nonc4C)CC3)cc2)c1`, for which the inhibition was 92.3% (active).

Regarding `Cc1ccc(-c2nnc(SCc3c(C)noc3C)o2)cc1`, the inhibition is 79% (active).

On to `O=C(NCCc1ccc(Cl)s1)Nc1ccccn1`, for which the inhibition was 35.1%.

`Oc1ccccc1Oc1ccc(Oc2ccccc2O)cc1`: the inhibition was 25.7%.

Consider `CC(C)N1C(=O)c2ccccc2NS1(=O)=O`, for which the inhibition is 72.9% (active).

For the compound `CC1(C)C2CCC1(C)C(NC(=O)Nc1nnc(C3CC3)s1)C2` (stereo not given), the inhibition is 41%.

As to `O=C(Cn1nc(-c2ccc(F)cc2)oc1=O)N1CCSc2ccccc21`, the inhibition is 80.5% (active).

With `CC1Cc2cc(S(N)(=O)=O)ccc2N1CCCc1ccccc1` (stereo not given), the inhibition was -10.1%.

As to `CC1(C(=O)Nc2nc(-c3cccc(Cl)c3)ns2)CCOCC1`, the inhibition is 89.4% (active).

As to `O=C(O)c1sc2cc(Cl)ccc2c1Cl`, the inhibition is 87.1% (active).

`CCOc1ccccc1CSc1nc2ccsc2c(=O)n1C`: the inhibition is 102% (active).

Regarding `CC(C)(C)C(=O)NCCc1cn(-c2ccccc2)c2ccccc12`, the inhibition is 42.6%.

For `CC(C)(C)NC(=O)COc1ccc2oc3c(c2c1)CCCC3`, the inhibition is 31.6%.

As to `CC(C)Cc1ccc(-c2csc(NC(=O)C3COCCO3)n2)cc1` (stereo not given), the inhibition is 90.5% (active).

`COc1ccc(S(=O)(=O)N2CC3(C)CC2CC(C)(C)C3)cc1` (stereo not given): the inhibition is 24.4%.

Regarding `Cc1c(Cl)ccc2sc(N3CCNCC3)nc12`, the inhibition is 90.2% (active).

Consider `CCOC(C)C(=O)Nc1nc2c(s1)CC(c1ccccc1)CC2` (stereo not given), for which the inhibition is 35.4%.

Consider `CC(C)CC(=O)Nc1nnc(C(C)(C)C)s1`, for which the inhibition is 17.4%.

Take `COc1cc2c(cc1NC(=O)CC(C)=NNC=O)oc1ccccc12`: the inhibition is 95.5% (active).

Consider `CC(C)Oc1ccc(C(=O)NCc2cccs2)cc1`, for which the inhibition is 34.9%.

As to `CCCCc1ccc(-c2csc(NC(=O)C3(C)CCOCC3)n2)cc1`, the inhibition was 43.9%.

As for `NC(COCc1ccccc1)c1csc(Nc2cc(Oc3ccccc3)ncn2)n1` (stereo not given), the inhibition was 76.8% (active).

Regarding `CC(C)c1nnc(SCc2cccnc2)c2c1cnn2-c1ccc(F)cc1`, the inhibition was 48%.

As to `COc1ccc2nc(-n3nc(C)cc3NC(C)=O)sc2c1`, the inhibition is 86% (active).

As to `Cc1ccc(CSc2nc(CC(=O)NCc3ccccc3)cs2)cc1`, the inhibition is 62.1% (active).

With `COc1cccc2c1OCCCN(Cc1nc(-c3ccc(C(F)(F)F)cc3)oc1C)C2`, the inhibition is 23.4%.

In the case of `CCOc1ccc(Br)c(C=Nc2ccc3oc(=O)ccc3c2)c1O`, the inhibition is 81.3% (active).

For the compound `COc1ccc2c(=O)c3c(oc2c1)C(=O)N(c1nccs1)C3c1ccc(C(C)(C)C)cc1` (stereo not given), the inhibition was 5.45%.

In the case of `CCc1c(C)nc(-n2nc(C)cc2NC(=O)c2ccccc2[N+](=O)[O-])[nH]c1=O`, the inhibition was 81.9% (active).

With `NC(=O)c1ccsc1NC(=O)c1ccc([N+](=O)[O-])s1`, the inhibition was -3.4%.

As to `O=S1(=O)C(c2ccccc2)=CC1c1ccccc1` (stereo not given), the inhibition was 49.3%.

In the case of `NC(=O)C1CCN(c2nc3cc(C(F)(F)F)ccc3s2)C1` (stereo not given), the inhibition was 34.5%.

On to `CCOC(=O)CSc1nnc(Nc2ccc(C)cc2)s1`, for which the inhibition was -19.5%.

On to `CN=c1scc(-c2ccccc2F)n1N=Cc1ccccc1`, for which the inhibition is -1.69%.

Take `COc1cc2c(cc1OC)CN(C(=O)CCl)CC2`: the inhibition is 83.7% (active).

Turning to `Cc1cc(C(=S)N=P(N(C)C)(N(C)C)N(C)C)c(C)n1-c1ccccc1`, the inhibition is 98.9% (active).

`C=C=C/C=C/C=C\Oc1ccc(CO)cc1O/C=C\C=C\C=C=C`: the inhibition was 88.7% (active).

On to `Clc1ccc2c(Oc3cccc(Br)c3)ccnc2c1`, for which the inhibition is 0.33%.

On to `Cc1nn(-c2ccccc2)c(Cl)c1C(=O)Nc1ccccc1I`, for which the inhibition was 28.9%.

`CN(CCC1CCCCO1)c1nncc(-c2ccccc2)n1` (stereo not given): the inhibition was 52.4% (active).

Take `O=C(CN1CCCCCC1)Nc1ccc(C(F)(F)F)cc1`: the inhibition is 71.2% (active).

As for `O=[N+]([O-])c1ccc(CON=Cc2ccc(OC(F)F)cc2)cc1`, the inhibition was 55.5% (active).

As to `CCCc1nc2oc3ccccc3c(=O)c2c(=O)n1-c1ccc(C)cc1`, the inhibition is -28%.

As to `CC(C(=O)Nc1ccc(C23CC4CC(CC(C4)C2)C3)cc1)n1cncn1` (stereo not given), the inhibition was 95.9% (active).

For the compound `Fc1ccc(-c2nnn(Cc3ccccc3Br)n2)cc1`, the inhibition was -14%.

For `O=S(CSc1nc(Br)ns1)c1nc(Br)ns1` (stereo not given), the inhibition was 102% (active).

Consider `N#CC(C#N)=Cc1ccc(-c2ccc(SC(F)F)cc2)o1`, for which the inhibition was -10.2%.

For `Cc1cc(=O)[nH]c(-n2nc(C)cc2NC(=O)COc2ccc(F)cc2)n1`, the inhibition is 99.8% (active).

With `CCOC(=O)c1cc(-c2ccccc2)sc1NC(=O)CC(=O)OC`, the inhibition was 81% (active).

For the compound `c1ccc(OCc2noc(CN3CCN(c4ccccn4)CC3)n2)cc1`, the inhibition was 43%.

Turning to `CC1Cc2ccccc2N1CCNC(=O)c1cc(Cl)ccc1F` (stereo not given), the inhibition is 8.76%.

As for `Brc1cnn(Cc2nnc(-c3ccco3)o2)c1`, the inhibition is -27.3%.

With `Cc1nc(-n2nc(-c3cccs3)cc2N)[nH]c(=O)c1C`, the inhibition is 92.4% (active).
